Measured values published in PubChem BioAssay (NCI).
Compounds without any hit were thinned out: in the full panel of roughly 83,000, 20% have a hit.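 Assay: single dose, 48 h. Readout: percent growth (0 = no net growth; negative = cell death). Active: <10.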 The source made the active and inactive calls.

System: HL-60(TB) leukemia
Test: NCI-60 one-dose screen, 48 h (100 = growth as untreated, 0 = no growth, -100 = all killed)
Details: 10 µM unless noted

Compound	growth
COc1ccc2c(c1)C(=O)/C(=C/c1cccnc1)CC2	99.5% (inactive)
CC(C)c1ccc2nc3ccc(C(=O)NCCN4CCN(c5ccccc5)CC4)cn3c(=O)c2c1	74.9% (inactive)
COc1ccc(C2NC(=O)C(C#N)c3c2sc2c(F)cccc32)c(OC)c1 (stereo not given)	56.9% (inactive)
CC1=C(C(=O)/C=C/c2c[nH]c3ccccc23)C(c2ccccc2)NC(=S)N1 (stereo not given)	99.5% (inactive)
O=C1C(=O)c2cc([N+](=O)[O-])ccc2-c2ccccc21	-30% (active)
Cc1ccccc1[P+](Cc1ccccc1)(c1ccccc1)c1ccccc1	-26.9% (active)
CCN(CC)CCO/N=C1\CC(c2ccc(OC)c(OC)c2)Oc2ccccc21 (stereo not given)	78.4% (inactive)
CNC(=O)c1cc(Oc2ccc(NC(=O)c3[nH]c(SC)nc3-c3ccc(F)cc3)cc2)ccn1	78.6% (inactive)
c1ccc(-n2nnnc2-c2cccc3ccccc23)cc1	-21.8% (active)
CS(=O)(=O)c1ccc(N/N=C/c2c(-c3ccc(S(C)(=O)=O)cc3)[nH]c3ccc(F)cc23)cc1	-14.6% (active)
FC(F)(F)c1cccc(-c2cn3c(ccc4ccccc43)n2)c1	114% (inactive)
CCOC(=O)c1sc2ccc(NCc3nc[nH]c3C)cc2c1NC(=O)c1cc(OC)c(OC)c(OC)c1	5.99% (active)
CC(=O)c1ccc2c(c1)C1C=CCC1[C@H](c1cc3c(cc1Br)OCO3)N2 (stereo not given in full)	-45.3% (active)
O=C(NNC(=O)c1ccc([N+](=O)[O-])cc1)c1ccc([N+](=O)[O-])cc1	88.3% (inactive)
O=S(=O)(NCCCNc1cc(-c2cn(-c3ccccc3)nc2-c2ccccc2)ccn1)c1ccc(C(F)(F)F)cc1	39.1% (inactive)
CCCOC(=O)c1c(C)n(C)c2scc[n+]12	92.6% (inactive)
COc1ccc(-c2cc(-c3ccc(OC)c(OC)c3)nc(SCCCCCC(=O)NO)n2)cc1	-9.93% (active)
O=C(CCCCNC(=O)c1nc(-c2ccccc2)n(-c2ccccc2)n1)NO	97% (inactive)
C=C1C(=O)O[C@H]2[C@H]1CC/C(Cn1cc(Cn3ccc4cc(Cl)ccc43)nn1)=C\CC[C@@]1(C)O[C@@H]21	-37.7% (active)
COc1cc(N)c2ncccc2c1Cl	85.6% (inactive)

Compound	growth
N#Cc1cnn(C(=O)c2nn(-c3ccc(Cl)cc3)cc2O)c1N	-50.1% (active)
O=C(COC(=O)[C@H](C[Se][Se]C[C@H](NC(=O)c1ccc(Br)cc1F)C(=O)OCC(=O)c1ccc(F)cc1)NC(=O)c1ccc(Br)cc1F)c1ccc(F)cc1	-45.3% (active)
O=C1/C(=C/c2ccc(O)cc2)COc2ccc(O)c(O)c21	-19.3% (active)
N#CC1C(=O)NC(c2ccccc2[N+](=O)[O-])c2sc3c(F)cccc3c21 (stereo not given)	82.3% (inactive)
O=C(Nc1ccc(N2CCNCC2)cn1)c1[nH]ncc1Nc1ncnc2sc3c(c12)CCC3	74% (inactive)
Nc1nc(SCc2cccnc2)c2ncn(C3OC(CO)C(O)C3O)c2n1 (stereo not given)	103% (inactive)
COc1cccc(-c2cc3c(O)cc(C#N)cc3[nH]2)c1	21.3% (inactive)
O=[N+]([O-])c1ccc(Oc2cccc(C(F)(F)F)c2)c([N+](=O)[O-])c1	14.3% (inactive)
Cc1c(C(=O)NCCC(=O)NO)sc2ncnc(Nc3ccc(F)c(Cl)c3)c12	103% (inactive)
CN1C(=O)/C(=C/c2ccc(C(=O)Nc3ncc(Cc4cccc(C(F)(F)F)c4)s3)cc2)SC1=S	43.3% (inactive)
CCOc1ccc(NC(=O)Nc2ccc(OCC)cc2)cc1	96.7% (inactive)
CC(C)(C)c1ccc(Cn2c(-c3nonc3N)nc3ccccc32)cc1	51.4% (inactive)
O=C1/C(=C/c2ccc(Br)cc2)COc2ccc(O)cc21	-15.7% (active)
N=C(N)c1ccc(-c2ccc(-c3cccs3)s2)cc1F	-47.8% (active)
Cc1cc(-c2ccccc2)nc2ccccc12	90.8% (inactive)
Nc1nc(N)c2nc(-c3cccc(O)c3)c(-c3cccc(O)c3)nc2n1	120% (inactive)
O=C(/C=C/c1cc(-c2ccc3c(c2)OCO3)n[nH]1)c1ccc2c(c1)OCO2	79.7% (inactive)
O=C1/C(=C/N2N=C(c3ccc4ccccc4c3)CC2c2ccccc2O)SC(=S)N1c1cccnc1 (stereo not given)	-15.3% (active)
Fc1ccc(Nc2nc(Nc3ccc(-c4nc5ccccc5[nH]4)cc3)nc(N3CCCC3)n2)cc1	5.97% (active)
O=S(=O)(Nc1ccc(OC(F)F)cc1)c1ccc(-c2cnc(C3CC3)o2)cc1	64.7% (inactive)
